The source of these data is PubChem BioAssay (Tox21).

Several values for one entry are separate records, joined by “and”; a condition that tells them apart may be missing. Identical values can stand only once. Results filed as inconclusive are left out. Where a structure was tested more than once in an assay, its records may differ in their call. Activity calls are given as the source filed them. Unless noted, calls come from the whole dose curve; as a rule, active = well fitted curve in the direction sought with a large enough effect in the repeat runs; inconclusive = weak or mixed curves; inactive = no such curve, though single readings can be large; an effect the other way counts as inactive or inconclusive.

The nature of test [1]: qHTS assay to identify small molecule agonists of the progesterone receptor (PR) signaling pathway - cell viability counter screen (AID 1346799; calls by dose curve; note: nearly all actives have a fitted effect of over 45% in size). An outline of the steps:
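Luminescence from CellTiter-Glo, added after the beta-lactamase FRET read in the same wells, gave cytotoxicity in PR-UAS-bla HEK293T cells treated with compounds for 16 hr at 37C.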

Test [2] can be described thus: qHTS assay to identify small molecule antagonists of the TGF-beta/Smad signaling pathway - cell viability counter screen (AID 1346824). Note: nearly all actives have a fitted effect of over 50% in size. In outline: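 SBE-bla HEK 293T cells, incubated overnight, then compound plus 0.25 ng/mL TGF-beta1 (stock added) for 5 hr at 37 C. Viability was read in the same wells by CellTiter-Glo luminescence after 30 min at room temperature.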
(qHTS replaces the single test concentration by a dilution series.)

A short description of test [3]: qHTS assay to identify small molecule agonists of the TGF-beta/Smad signaling pathway - cell viability counter screen (AID 1346829). Note: top concentration of the series differs between compounds; nearly all actives have a fitted effect of over 45% in size. An outline of the steps:
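SBE-bla HEK 293T cells plated overnight, compound exposure 5 hr at 37 C. Viability read in the same wells by CellTiter-Glo luminescence after 30 min at room temperature, following the beta-lactamase read.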

Test [4] is described as follows: Human pregnane X receptor (PXR) small molecule agonists, qHTS cell viability counter screen (AID 1346977). Note: nearly all actives have a fitted effect of over 50% in size. Note: potency is the fitted concentration of half-maximal effect. In outline:
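PXR-Luc HepG2, 2,000 cells/well, 5% charcoal-stripped FBS; 5hr settle; cpd 24hr, 37C/5% CO2; CellTiter-Fluor at 23hr, read 1hr later (fluorescence).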

Test [5] can be described thus: Caspase-3/7 induction in CHO-K1 cells by small molecules, qHTS assay (AID 1346980). Note: nearly all actives have a fitted effect of over 15% in size. In outline: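 Wild-type CHO-K1 cells exposed to compounds for 17hr at 37 C, 5% CO2. Caspase-3/7 activity then measured by Caspase-Glo 3/7 luminescence after 30min at room temperature.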
The nature of test [6]: Caspase-3/7 induction in HepG2 cells by small molecules, qHTS cell viability counter screen (AID 1346981). Note: series mostly up to about 92 µM; nearly all actives have a fitted effect of over 30% in size. An outline of the steps:
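Treatment of HepG2 cells with DMSO-delivered compounds ran 16 hr at 37 C following a 5-hr pre-incubation of 2,000 cells/well. CellTiter-Fluor fluorescence, read after 1 hr, served as the viability measure in a qHTS format.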

Test [7] addresses Nuclear receptor subfamily 1 group I member 2 (Homo sapiens) (UniProt O75469). Briefly: Human pregnane X receptor (PXR) small molecule agonists, qHTS assay (AID 1346982). Note: nearly all actives have a fitted effect of over 35% in size. Note: potency is the fitted concentration of half-maximal effect. An outline of the steps: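 Stable HepG2 line reporting PXR-mediated CYP3A4 expression via luciferase. Treatment: 24 hr with compounds in DMSO at 37 C. Detection: ONE-Glo luminescence.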
Test [8] addresses Cytochrome P450 2D6 (Homo sapiens) (UniProt P10635). Briefly: Cytochrome P450 Family 2 Subfamily D Member 6 (CYP2D6) small molecule antagonists: luciferase reporter qHTS assay (AID 1671196). Note: series mostly up to about 120 µM; nearly all actives have a fitted effect of over 50% in size. In outline: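 Chemicals tested for interference with CYP2D6 activity; proluciferin substrate, NADPH regeneration, 1 h at room temperature, luminescent detection.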
The target in test [9] is Cytochrome P450 2C19 (Homo sapiens) (UniProt P33261). As to the kind of experiment: Cytochrome P450 Family 2 Subfamily C Member 19 (CYP2C19) small molecule antagonists: luciferase reporter qHTS assay (AID 1671197). For activity change, negative = inhibition: series mostly up to about 120 µM. Note: nearly all actives have a fitted effect of over 65% in size. Note: potency is the fitted concentration of half-maximal effect. An outline of the steps:
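P450-Glo CYP2C19 system: enzyme-substrate mix with compound 10 min at room temperature, then NADPH regeneration solution, 1 h at 37C. Proluciferin-to-luciferin conversion detected by luminescence after 20 min with detection reagent; ketoconazole as positive control.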
(In general: A reporter such as luciferase makes a cellular process visible.)

For test [10], the target named is Cytochrome P450 2C9 (Homo sapiens) (UniProt P11712). Briefly: Cytochrome P450 Family 2 Subfamily C Member 9 (CYP2C9) small molecule antagonists: luciferase reporter qHTS assay (AID 1671198). Note: series mostly up to about 120 µM; nearly all actives have a fitted effect of over 50% in size. An outline of the steps:
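P450-Glo proluciferin substrate with CYP2C9 enzyme; 10 min RT preincubation, then NADPH regeneration 1 h at 37C; luciferin detection reagent 20 min RT, luminescence in relative luminescence units.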

For test [11], the target named is Cytochrome P450 1A2 (Homo sapiens) (UniProt P05177). As to the kind of experiment: Cytochrome P450 Family 1 Subfamily A Member 2 (CYP1A2) small molecule antagonists: luciferase reporter qHTS assay (AID 1671199). An outline of the steps: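 Read-out is luminescence from luciferin detection reagent (20 min) proportional to CYP1A2 activity; compounds in DMSO preincubated 10 min with enzyme and proluciferin substrate, then NADPH regeneration solution, 1 h, room temperature.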

Test [12] deals with Voltage-gated inwardly rectifying potassium channel KCNH2 (Homo sapiens) (UniProt Q12809). As to the kind of experiment: Human Ether-a-go-go-Related Gene (hERG) channel small molecule antagonists: fluorescence cell-based qHTS assay (AID 1671200). In outline: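 Channel function was assessed by thallium flux. Cells seeded the previous day and kept at 37 C took up FluxOR II dye over 1 h in the dark at room temperature, then sat another 10 min before stimulation.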

Test [13] addresses Cytochrome P450 3A4 (Homo sapiens) (UniProt P08684). As to the kind of experiment: Cytochrome P450 Family 3 Subfamily A Member 4 (CYP3A4) small molecule antagonists: luciferase reporter qHTS assay (AID 1671201). In outline: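 Compounds in DMSO were pin-transferred onto CYP3A4 enzyme-substrate mix and held 10 min at room temperature. NADPH regenerating solution started the reaction for 1 h; luciferin detection reagent stopped it, and luminescence was read after 20 min.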

The nature of test [14]: Caspase-3/7 induction in HepG2 cells by small molecules, qHTS assay (AID 1346978). Note: nearly all actives have a fitted effect of over 15% in size. In outline: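 Wild-type HepG2 cells, 2,000/well, settled 5 hr at 37 C and 5% CO2, then compound-treated for 17 hr; caspase-3/7 activity read by luminescent Caspase-Glo 3/7 after 30 min at room temperature.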
Test [15] in a line: qHTS assay to identify small molecule agonists of the TGF-beta/Smad signaling pathway (AID 1346859; active = well fitted activation curve with a large enough effect in the signal ratio in the repeat runs, not every such curve was filed as active; the % refers to the signal ratio; note: series mostly up to about 77 µM). An outline of the steps: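 SBE-bla HEK 293T, 4,000 cells/well, plated o/n; cpd in DMSO, 5 hr, 37 C/5% CO2; B/G FRET substrate 2 hr RT; ex 405, em 460/530 nm.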
Test [16] deals with Thyrotropin-releasing hormone receptor (Homo sapiens) (UniProt P34981). As to the kind of experiment: qHTS assay to identify small molecule antagonists of the thyrotropin-releasing hormone receptor (TRHR) signaling pathway (AID 1346877; active = well fitted inhibition curve with a large enough effect in the repeat runs, not every such curve was filed as active; note: series mostly up to about 51 µM). An outline of the steps: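 Overnight-plated (18 h, 37 °C) HEK293 cells expressing TRHR were dye-loaded 2 h, treated with compound, then stimulated with TRH at 1 nM final. Fluorescence intensity was captured every second for 3 min.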

For test [17] the target is unchanged. Briefly: qHTS assay to identify small molecule agonists of the thyrotropin-releasing hormone receptor (TRHR) signaling pathway (AID 1346891; calls by dose curve; note: series mostly up to about 58 µM). In outline: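 Intracellular calcium rise, read as fluorescence every second for 3 min, served as the agonist signal in dye-loaded HEK293 cells expressing TRHR; each compound ran at 15 concentrations in triplicate.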
A short description of test [18]: Caspase-3/7 induction in CHO-K1 cells by small molecules, qHTS cell viability counter screen (AID 1346979). Note: nearly all actives have a fitted effect of over 35% in size. Note: potency is the fitted concentration of half-maximal effect. In outline: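 Cells (CHO-K1, wild type) are plated at 1,500 per well and incubated 5hr. Test compounds in DMSO are then pinned in, followed by 16hr at 37C and 5% CO2. Viability is read by CellTiter-Fluor fluorescence after 1hr.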
The target of test [19] is Nuclear receptor subfamily 1 group I member 2 (Rattus norvegicus) (UniProt Q9R1A7). As to the kind of experiment: Rat pregnane X receptor (rPXR) activation by small molecules, qHTS assay (AID 1346983). Note: nearly all actives have a fitted effect of over 20% in size. Note: potency is the fitted concentration of half-maximal effect. The settings on record: rPXR luciferase reporter cells, One-Glo luminescence, 24 h; max activation: stronger effect = higher value. In outline:
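Cell-based rPXR activation assay: rPXR cells, 2,000 per well, rested 5hr at 37 C, then exposed to compounds in DMSO for 24 hr at 37 C. Luciferase activity read by One-Glo luminescence after 30 min at room temperature.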

Test [20] concerns the target Nuclear receptor subfamily 1 group I member 2 (Homo sapiens) (UniProt O75469). As to the kind of experiment: Human pregnane X receptor (PXR) activation by small molecules, qHTS assay (AID 1346985). Note: nearly all actives have a fitted effect of over 40% in size. In outline: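 DPX-2 cells (HepG2 co-transfected with a PXR response element and a CYP3A4-promoter luciferase construct) were seeded at 2,000 per well, rested 5 hr at 37C, then exposed to DMSO-dissolved compounds for 24 hr. Activation was read as luciferase luminescence.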
% is set by controls: 0 for no effect and ±100 for the full control effect.

Sequence of Cytochrome P450 1A2 (Homo sapiens) (P05177 whole entry, looked up): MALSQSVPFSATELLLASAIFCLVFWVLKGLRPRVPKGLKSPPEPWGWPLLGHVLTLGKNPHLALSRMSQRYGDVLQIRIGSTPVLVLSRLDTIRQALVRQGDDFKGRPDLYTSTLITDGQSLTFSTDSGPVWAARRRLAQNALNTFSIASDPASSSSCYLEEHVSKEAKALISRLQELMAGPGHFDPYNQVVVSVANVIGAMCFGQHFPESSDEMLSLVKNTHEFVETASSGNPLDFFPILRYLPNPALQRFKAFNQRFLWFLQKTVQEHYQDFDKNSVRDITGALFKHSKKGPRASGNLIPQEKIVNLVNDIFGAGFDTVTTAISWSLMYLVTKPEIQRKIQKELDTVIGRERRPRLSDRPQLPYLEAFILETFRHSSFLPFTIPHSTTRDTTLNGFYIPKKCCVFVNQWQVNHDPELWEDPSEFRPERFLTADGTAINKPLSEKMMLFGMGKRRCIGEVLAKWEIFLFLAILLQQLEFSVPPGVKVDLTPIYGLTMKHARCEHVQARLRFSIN
Sequence of Cytochrome P450 2C19 (Homo sapiens) (P33261 whole entry, looked up): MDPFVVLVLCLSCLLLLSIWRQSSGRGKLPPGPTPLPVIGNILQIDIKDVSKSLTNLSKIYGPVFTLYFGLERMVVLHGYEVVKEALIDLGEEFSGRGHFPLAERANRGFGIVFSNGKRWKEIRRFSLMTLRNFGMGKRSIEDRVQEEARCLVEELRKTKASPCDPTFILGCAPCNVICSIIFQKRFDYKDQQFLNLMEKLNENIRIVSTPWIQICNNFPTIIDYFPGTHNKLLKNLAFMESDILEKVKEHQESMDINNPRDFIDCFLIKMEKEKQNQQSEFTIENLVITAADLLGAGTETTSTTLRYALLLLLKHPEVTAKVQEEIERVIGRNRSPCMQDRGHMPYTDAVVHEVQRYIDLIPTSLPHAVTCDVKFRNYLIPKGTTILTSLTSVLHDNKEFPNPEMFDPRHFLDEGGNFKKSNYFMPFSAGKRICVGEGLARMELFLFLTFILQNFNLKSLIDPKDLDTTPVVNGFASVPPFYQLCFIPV
Sequence of Cytochrome P450 2C9 (Homo sapiens) (P11712 whole entry, looked up): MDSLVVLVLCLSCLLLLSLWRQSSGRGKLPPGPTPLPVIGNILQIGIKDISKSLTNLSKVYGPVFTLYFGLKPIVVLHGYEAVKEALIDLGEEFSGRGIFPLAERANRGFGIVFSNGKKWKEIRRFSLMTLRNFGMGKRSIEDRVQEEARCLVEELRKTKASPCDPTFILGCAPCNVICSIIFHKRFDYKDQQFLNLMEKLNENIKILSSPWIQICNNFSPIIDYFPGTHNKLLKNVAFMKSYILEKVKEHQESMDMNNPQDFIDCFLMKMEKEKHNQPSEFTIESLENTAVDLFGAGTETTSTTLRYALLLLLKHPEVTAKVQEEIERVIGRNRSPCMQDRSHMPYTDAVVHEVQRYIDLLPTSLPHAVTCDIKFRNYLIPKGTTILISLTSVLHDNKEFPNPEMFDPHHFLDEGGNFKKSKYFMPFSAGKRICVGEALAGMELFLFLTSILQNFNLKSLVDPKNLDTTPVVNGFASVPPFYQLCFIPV
Sequence of Voltage-gated inwardly rectifying potassium channel KCNH2 (Homo sapiens) (Q12809 whole entry, looked up): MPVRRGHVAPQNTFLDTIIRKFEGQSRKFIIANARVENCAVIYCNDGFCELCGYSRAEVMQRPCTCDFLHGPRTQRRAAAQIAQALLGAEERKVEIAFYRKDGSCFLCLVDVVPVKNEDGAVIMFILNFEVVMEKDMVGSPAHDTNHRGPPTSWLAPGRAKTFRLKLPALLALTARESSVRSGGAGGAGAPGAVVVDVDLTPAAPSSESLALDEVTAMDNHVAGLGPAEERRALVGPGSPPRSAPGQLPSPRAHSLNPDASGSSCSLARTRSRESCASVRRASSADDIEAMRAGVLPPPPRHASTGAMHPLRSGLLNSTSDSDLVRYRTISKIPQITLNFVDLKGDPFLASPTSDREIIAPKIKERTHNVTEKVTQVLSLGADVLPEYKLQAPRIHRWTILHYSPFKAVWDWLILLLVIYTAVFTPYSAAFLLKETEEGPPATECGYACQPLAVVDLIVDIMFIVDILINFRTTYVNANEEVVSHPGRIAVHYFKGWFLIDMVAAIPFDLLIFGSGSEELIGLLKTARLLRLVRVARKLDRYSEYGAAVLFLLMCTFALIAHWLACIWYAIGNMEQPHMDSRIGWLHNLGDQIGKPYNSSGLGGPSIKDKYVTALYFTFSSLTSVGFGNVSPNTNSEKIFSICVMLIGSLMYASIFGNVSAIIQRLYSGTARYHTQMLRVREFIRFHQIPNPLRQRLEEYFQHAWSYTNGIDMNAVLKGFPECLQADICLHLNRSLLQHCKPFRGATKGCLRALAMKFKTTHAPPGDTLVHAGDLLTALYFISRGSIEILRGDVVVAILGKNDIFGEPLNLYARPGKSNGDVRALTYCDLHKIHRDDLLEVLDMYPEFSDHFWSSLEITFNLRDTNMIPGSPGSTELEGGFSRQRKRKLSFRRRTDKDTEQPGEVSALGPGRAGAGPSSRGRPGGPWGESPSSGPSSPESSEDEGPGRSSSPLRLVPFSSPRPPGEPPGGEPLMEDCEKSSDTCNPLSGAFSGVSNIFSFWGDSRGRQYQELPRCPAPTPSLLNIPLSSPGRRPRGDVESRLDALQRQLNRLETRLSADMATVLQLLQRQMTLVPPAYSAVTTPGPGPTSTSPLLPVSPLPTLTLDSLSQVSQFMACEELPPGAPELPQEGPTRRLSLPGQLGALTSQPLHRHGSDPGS
Sequence of Nuclear receptor subfamily 1 group I member 2 (Homo sapiens) (O75469 whole entry, looked up): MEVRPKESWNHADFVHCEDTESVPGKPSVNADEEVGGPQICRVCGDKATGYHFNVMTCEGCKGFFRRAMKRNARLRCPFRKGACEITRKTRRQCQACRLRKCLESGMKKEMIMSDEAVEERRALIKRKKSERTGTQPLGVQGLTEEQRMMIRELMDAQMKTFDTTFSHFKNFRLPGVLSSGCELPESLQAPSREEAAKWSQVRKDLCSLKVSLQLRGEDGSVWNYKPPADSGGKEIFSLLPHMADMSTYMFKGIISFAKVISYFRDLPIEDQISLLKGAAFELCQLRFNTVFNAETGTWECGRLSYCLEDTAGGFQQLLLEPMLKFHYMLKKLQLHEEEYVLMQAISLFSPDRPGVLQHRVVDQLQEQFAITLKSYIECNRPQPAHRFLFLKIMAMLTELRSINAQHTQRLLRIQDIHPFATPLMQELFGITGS
Sequence of Cytochrome P450 3A4 (Homo sapiens) (P08684 whole entry, looked up): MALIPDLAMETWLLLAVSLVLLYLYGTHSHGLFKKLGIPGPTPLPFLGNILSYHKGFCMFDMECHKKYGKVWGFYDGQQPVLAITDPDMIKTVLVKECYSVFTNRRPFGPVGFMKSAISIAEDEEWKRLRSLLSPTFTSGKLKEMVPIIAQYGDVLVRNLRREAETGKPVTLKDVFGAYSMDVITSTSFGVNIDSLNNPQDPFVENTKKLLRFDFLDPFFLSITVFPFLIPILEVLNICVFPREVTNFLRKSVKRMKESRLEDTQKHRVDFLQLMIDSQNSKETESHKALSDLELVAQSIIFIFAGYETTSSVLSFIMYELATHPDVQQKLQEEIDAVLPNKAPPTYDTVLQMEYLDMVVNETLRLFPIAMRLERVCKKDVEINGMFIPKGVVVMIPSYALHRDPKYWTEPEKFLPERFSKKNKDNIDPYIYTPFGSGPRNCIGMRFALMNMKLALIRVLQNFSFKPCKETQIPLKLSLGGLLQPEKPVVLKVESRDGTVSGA
Sequence of Thyrotropin-releasing hormone receptor (Homo sapiens) (P34981 whole entry, looked up): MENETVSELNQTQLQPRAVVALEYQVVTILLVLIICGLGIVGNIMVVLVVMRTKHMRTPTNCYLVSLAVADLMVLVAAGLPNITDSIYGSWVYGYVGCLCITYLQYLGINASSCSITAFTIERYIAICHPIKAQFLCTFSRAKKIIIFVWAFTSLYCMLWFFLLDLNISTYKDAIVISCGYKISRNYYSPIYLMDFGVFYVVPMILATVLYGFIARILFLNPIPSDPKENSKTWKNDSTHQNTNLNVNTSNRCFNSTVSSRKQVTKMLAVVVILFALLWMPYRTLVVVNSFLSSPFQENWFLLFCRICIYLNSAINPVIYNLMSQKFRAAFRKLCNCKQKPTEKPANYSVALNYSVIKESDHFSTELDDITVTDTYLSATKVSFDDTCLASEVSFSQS
Sequence of Nuclear receptor subfamily 1 group I member 2 (Rattus norvegicus) (Q9R1A7 whole entry, looked up): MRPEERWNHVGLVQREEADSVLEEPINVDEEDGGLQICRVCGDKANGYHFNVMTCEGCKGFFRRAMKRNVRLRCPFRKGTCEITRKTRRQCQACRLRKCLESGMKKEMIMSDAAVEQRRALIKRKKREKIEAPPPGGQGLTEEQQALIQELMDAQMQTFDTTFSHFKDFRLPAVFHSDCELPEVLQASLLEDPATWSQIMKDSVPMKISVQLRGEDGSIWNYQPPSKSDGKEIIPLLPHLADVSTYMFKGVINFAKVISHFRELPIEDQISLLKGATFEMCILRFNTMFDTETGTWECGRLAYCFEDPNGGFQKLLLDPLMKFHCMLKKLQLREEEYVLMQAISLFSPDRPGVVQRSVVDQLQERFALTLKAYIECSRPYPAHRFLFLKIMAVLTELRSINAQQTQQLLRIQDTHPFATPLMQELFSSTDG
Sequence of Cytochrome P450 2D6 (Homo sapiens) (P10635 whole entry, looked up): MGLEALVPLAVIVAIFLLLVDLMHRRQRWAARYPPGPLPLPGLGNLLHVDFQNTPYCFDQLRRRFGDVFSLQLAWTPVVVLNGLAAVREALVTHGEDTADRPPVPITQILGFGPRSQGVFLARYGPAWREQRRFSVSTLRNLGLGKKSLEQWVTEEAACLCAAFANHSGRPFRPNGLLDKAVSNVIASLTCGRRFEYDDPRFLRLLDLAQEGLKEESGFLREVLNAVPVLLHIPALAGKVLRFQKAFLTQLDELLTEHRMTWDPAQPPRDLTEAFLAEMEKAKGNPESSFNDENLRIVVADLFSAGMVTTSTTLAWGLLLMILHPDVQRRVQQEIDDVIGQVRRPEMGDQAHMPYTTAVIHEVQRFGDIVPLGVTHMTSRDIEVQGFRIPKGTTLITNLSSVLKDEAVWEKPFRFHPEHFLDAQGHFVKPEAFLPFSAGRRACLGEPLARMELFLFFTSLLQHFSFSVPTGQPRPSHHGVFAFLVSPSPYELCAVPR

Consider `CC(C)c1ccc(S(=O)(=O)O)cc1`, for which the Potency result in test [1], in test [2], in test [3], in test [4], in test [6] and in test [7] was “inactive” each time. Also, the Potency entry in [8], in test [9], in test [10], in test [11] and in test [13] was “inactive” in each case. Further, the molecule was called inactive in [5] and in [12].
Turning to `Cc1cnc(C(=O)NCCc2ccc(S(=O)(=O)NC(=O)NC3CCCCC3)cc2)cn1`, the Potency result in test [1], in test [2], in [3], in test [4], in test [14] and in test [6] was “inactive” each time. The Potency entry in test [7] was “inactive”. Besides, in test [5], the call was inactive.
For `CCN(CC)CCCC(C)Nc1ccnc2cc(Cl)ccc12` (stereo not drawn), the activity change, negative = cytotoxicity in test [3] was -0.0742% [at 6.97 µM] (inactive) and -3.92% [at 15.8 µM] (inactive); in test [4], -20.8% [at 8.39 µM] (inactive); in [18], -0.939% [at 8.39 µM] (inactive) and -3.64% [at 19 µM] (inactive); in test [6], -14.1% [at 8.39 µM] (inactive) and -16.1% [at 19 µM] (inactive). The activation was 1.95% [at 6.97 µM] (inactive) and -1.03% [at 15.8 µM] (inactive) in test [15]; 0.225% [at 5.23 µM] (inactive) and -0.0196% [at 11.8 µM] (inactive) in test [17]; 3.19% [at 8.39 µM] (inactive) and -3.77% [at 19 µM] (inactive) in [7]. Besides, in [16], the activity, negative = inhibition was 0.384% [at 4.65 µM] (inactive) and -4.99% [at 10.5 µM] (inactive). The Potency in test [4] is 13 µM (active). Besides, the caspase activation in test [14] was 1.19% [at 8.39 µM] (inactive) and -0.361% [at 19 µM] (inactive). Besides, the caspase-3/7 activation in test [5] is 0.759% [at 8.39 µM] (inactive) and -0.715% [at 19 µM] (inactive). In addition, in [19], the max activation was -1.5% (inactive). The Potency entry in test [20] is “inactive”. The activity change, negative = inhibition in [12] is 0.661% [at 6.97 µM] (inactive) and 1.69% [at 15.8 µM] (inactive).
`O=C(O)c1cc(=O)c2c(OCC(O)COc3cccc4oc(C(=O)O)cc(=O)c34)cccc2o1`: the Potency result in test [1], in test [2], in [3], in test [4], in test [14] and in test [18] was “inactive” each time. Besides, the Potency entry in [6], in test [7], in test [9], in test [10] and in test [11] was “inactive” each time. Besides, the result in test [5] and in test [12] was inactive.
As to `COCCCOc1ccnc(CS(=O)c2nc3ccccc3[nH]2)c1C` (stereo not drawn), the Potency entry in test [2], in test [3], in [16], in test [4], in test [14] and in test [6] was “inactive” throughout. In addition, the result in [15], in [17], in test [5] and in test [12] was inactive. In addition, the Potency in test [18] was 60.9 µM (active) and inactive; in test [19], 14.1 µM (active).
`CCC(O)OCCCOC` (stereo not drawn): the Potency entry in test [1], in test [2], in [3], in test [16], in test [14] and in test [6] was “inactive” in each case. The Potency entry in test [10], in [11] and in [13] was “inactive” in each case. The result in test [17], in test [5] and in [12] was inactive. The Potency in test [4] is 22.4 µM (active) and inactive; in test [7] it was 11.1 µM (active) and inactive; in test [9], 41 µM (active) and inactive.
As to `OCc1cccnc1`, the Potency result in test [1], in [2], in test [3], in test [16], in [4] and in [18] was “inactive” in each case. Also, the Potency result in test [6] was “inactive”. For the same molecule, the molecule was classed as inactive in test [17], in test [5] and in test [12].
With `CC(O)COCC(C)O` (stereo not drawn), the Potency entry in test [1], in [2], in [3], in [4], in [14] and in test [6] was “inactive” throughout. Also, the Potency result in test [7], in [9], in test [10], in test [11] and in [13] was “inactive” in each case. The molecule was classed as inactive in test [5] and in test [12].
